From PubChem BioAssay AID449762 (Southern Research Specialized Biocontainment Screening …, 2010)
Screen size: about 330,000 compounds; about 1,900 (0.58%) were called active. Roughly 4% stayed inconclusive and do not appear here. These entries were drawn from the full list. Results with a measured potency or affinity are listed apart. A number with no mark means an inactive call. No stated cut-off is given here; in the data, inconclusive means inhibition above about 70% without an active follow-up result; inactive means below that.

Assay: M. tuberculosis growth inhibition, HTS (AID 449762);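 further: bacterial growth assessed after seven days of incubation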
Settings: M. tuberculosis H37Rv growth inhibition, 7H9 media; at 25 µM; active compounds read high

Row | SMILES | inhibition
1 | COc1ccc(/C=C/C(=O)NC2CC3CCC2C3)cc1 (stereo not given) | 14.7%
2 | O=C(/C=C/c1ccccc1)NC1CC2CCC1C2 (stereo not given) | -10.2%
3 | Cc1c(C(=O)NC(C(C)C)C(C)C)cccc1[N+](=O)[O-] | -0.36%
4 | CC1CN(c2ccc(C(=O)c3ccccc3C(=O)O)cc2[N+](=O)[O-])CC(C)O1 (stereo not given) | -1.03%
5 | O=C1CCCC2=C1C(c1ccco1)Nc1ccc(C(=O)c3ccccc3)cc1N2 (stereo not given) | 1.55%
6 | O=C1CCCC2=C1C(c1ccccn1)Nc1ccc(C(=O)c3ccccc3)cc1N2 (stereo not given) | -10.7%
7 | O=C(NCc1cccnc1)c1cccc(OC2CCN(Cc3ccc(CO)o3)CC2)c1 | 3.84%
8 | CCOC(=O)N1CCc2c(sc(NC(C)=O)c2C(N)=O)C1 | -2.99%
9 | CCOC(=O)N1CCc2c(sc(NC(=O)C3=COCCO3)c2C(N)=O)C1 | -6.06%
10 | CCOc1ccccc1NC(=O)COC(=O)CC(NC(N)=O)c1ccc(Cl)cc1 (stereo not given) | 3.03%
11 | COC(=O)c1cc(C(=O)c2cc(F)ccc2O)cn2c(=O)c3c(C)c(C)sc3nc12 | 3.12%
12 | CCc1c(C)sc2nc3c(C(=O)N4CCOCC4)cc(C(=O)c4ccccc4O)cn3c(=O)c12 | 51.4%
13 | CC(=NCc1cccnc1)c1c(O)n(-c2ccccc2)c(=O)[nH]c1=O | -3.76%
14 | COc1ccc(O)c(-c2cc(-c3ccc(F)cc3)n[nH]2)c1 | 0.76%
15 | COC(=O)c1cc(-c2ccc(OC)cc2)n[nH]1 | -1.36%
16 | Cc1nc(SCc2c(F)cccc2Cl)n[nH]1 | -11.2%
17 | CCSC(=Nc1ccccc1)Nc1ccccc1 | -1.05%
18 | COc1ccc(C(CC(=O)NC(C)c2ccc(-c3ccccc3)cc2)NC(C)=O)cc1 (stereo not given) | 3.36%
19 | Cc1nnc(N/N=C/c2c(O)n(-c3cccc(C(F)(F)F)c3)c(=O)c3ccccc23)[nH]c1=O | 3.05%
20 | Cc1cc(=O)[nH]c(N/N=C/c2c(O)n(-c3ccccc3)c(=O)c3ccccc23)n1 | 31.9%
21 | CNS(=O)(=O)c1ccc2c(c1)oc(=O)c1cc(S(=O)(=O)NC)ccc12 | -1.49%
22 | Cn1c(=N)n(CC(=O)c2cccs2)c2ccccc21 | -0.34%
23 | c1ccc(-c2ccnc3nc(N4CCN(c5ccccc5)CC4)nn23)cc1 | -7.9%
24 | COc1ccc(-c2ccnc3nc(N4CCOCC4)nn23)cc1 | 1.34%
25 | C[C@H]1CN([C@@H](C)CO)C(=O)Cc2cc(NS(C)(=O)=O)ccc2O[C@@H]1CN(C)Cc1ccc(Cl)c(Cl)c1 | 4.73%
